{"source": "PubChem BioAssay (EPA / NIEHS)", "key": {"[1]": {"biological_target": "human Beta-secretase (BACE), BACE1 (gene 23621) (UniProt P56817)", "sequence (P56817 whole entry, looked up)": "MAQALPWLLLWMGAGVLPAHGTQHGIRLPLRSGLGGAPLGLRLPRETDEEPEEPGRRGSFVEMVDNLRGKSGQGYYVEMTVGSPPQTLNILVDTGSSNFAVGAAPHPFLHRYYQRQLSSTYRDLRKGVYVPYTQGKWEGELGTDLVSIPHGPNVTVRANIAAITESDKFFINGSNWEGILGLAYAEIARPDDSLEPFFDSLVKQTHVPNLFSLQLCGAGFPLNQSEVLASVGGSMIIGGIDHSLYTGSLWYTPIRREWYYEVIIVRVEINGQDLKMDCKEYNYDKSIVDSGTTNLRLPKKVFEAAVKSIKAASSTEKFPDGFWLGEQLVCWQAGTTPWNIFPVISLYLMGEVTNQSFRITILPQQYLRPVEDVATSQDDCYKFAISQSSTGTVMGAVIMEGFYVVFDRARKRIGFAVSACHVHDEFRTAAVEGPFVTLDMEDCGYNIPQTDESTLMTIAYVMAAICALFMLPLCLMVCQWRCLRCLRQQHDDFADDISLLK", "assay": "NVS_ENZ_hBACE: NovaScreen (NVS) Enzymatic Assay for human Beta-secretase (BACE) (AID 2283140)", "description": "NVS_ENZ_hBACE is a biochemical, single-readout assay that uses extracted gene-proteins from SF9 in a cell-free assay. Measurements were taken 1 hour after chemical dosing in a 96-well plate.NVS_ENZ_hBACE is one of one assay component(s) measured or calculated from the NVS_ENZ_hBACE assay. It is designed to make measurements of enzyme activity, a form of enzyme reporter, as detected with fluorescence intensity signals by Fluorescence technology.Data from the assay component NVS_ENZ_hBACE was analyzed into 1 assay endpoint. This assay endpoint, NVS_ENZ_hBACE, was analyzed in the positive analysis fitting direction relative to DMSO as the negative control and baseline of activity. Using a type of enzyme reporter, loss-of-signal activity can be used to understand changes in the enzymatic activity as they relate to the gene BACE1. Furthermore, this assay endpoint can be referred to as a primary readout, because […]. To generalize the intended target to other relatable targets, this assay endpoint is annotated to the protease intended target family, where the subfamily is aspartate protease.\nBinding assays used specific radioligands (tritiated, iodinated) with non-radioactive competitive displacement ligands in agonist or antagonist protocols (as indicated) and various reference compounds and inhibitors to titrate specific binding to receptors and transporters. Most enzyme assays (CYPs, kinases, phosphatases, proteases, HDACs) used recombinant protein and specific substrates (fluorescence mostly, some colorimetric and radioactive) and inhibitors, followed by a biochemical separation of substrate and product. All assays for the biochemical HTS were initially run in duplicate at a single concentration (10 uM for CYP450 assays and 25 uM for all others). […] Each assay was run with positive and negative controls, and concurrent controls on every plate. The follow-up (secondary) screen tested active chemical-pairs in concentration series, as well as a few additional assays not tested in the primary screen, some selected negative inactives, and several cases re-run in the concentration series for confirmatory purposes."}, "[2]": {"biological_target": "Caspase-3 (Homo sapiens) (UniProt P42574)", "sequence (P42574 whole entry, looked up)": "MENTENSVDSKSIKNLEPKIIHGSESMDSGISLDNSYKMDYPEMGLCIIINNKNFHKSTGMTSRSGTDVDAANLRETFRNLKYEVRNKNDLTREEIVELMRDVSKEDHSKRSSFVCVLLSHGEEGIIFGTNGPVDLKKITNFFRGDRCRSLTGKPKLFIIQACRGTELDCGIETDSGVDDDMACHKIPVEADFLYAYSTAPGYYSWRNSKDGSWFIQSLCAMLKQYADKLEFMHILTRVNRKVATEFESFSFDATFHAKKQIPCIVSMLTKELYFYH", "assay": "NVS_ENZ_hCASP3: NovaScreen (NVS) Enzymatic Assay for human Caspase 3 (CASP3) (AID 2283139)", "outline": "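Single-concentration screening at 25 uM in duplicate, with concentration-response follow-up to a 50 uM maximum for chemicals passing the threshold. Caspase-3 (human, E. coli-expressed) activity was read as substrate fluorescence after 1 h, with loss of signal relative to DMSO.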"}, "[3]": {"biological_target": "CDK2 (gene 1017) (UniProt P24941)", "assay": "NVS_ENZ_hCDK2: NovaScreen (NVS) Enzymatic Assay for human Cyclin-Cependent Kinase 2 (CDK2) (AID 2283144)", "description": "NVS_ENZ_hCDK2 is a biochemical, single-readout assay that uses extracted gene-proteins in a cell-free assay. Measurements were taken 1 hour after chemical dosing in a 384-well plate.NVS_ENZ_hCDK2 is one of one assay component(s) measured or calculated from the NVS_ENZ_hCDK2 assay. It is designed to make measurements of enzyme activity, a form of enzyme reporter, as detected with fluorescence intensity signals by Fluorescence and electrophoretic mobility shift technology.Data from the assay component NVS_ENZ_hCDK2 was analyzed into 1 assay endpoint. This assay endpoint, NVS_ENZ_hCDK2, was analyzed in the positive analysis fitting direction relative to DMSO as the negative control and baseline of activity. Using a type of enzyme reporter, loss-of-signal activity can be used to understand changes in the enzymatic activity as they relate to the gene CDK2. Furthermore, this assay endpoint can be referred to as a primary readout, because this assay has produced multiple assay endpoints where this one serves a enzymatic activity function. To generalize the intended target to other relatable targets, this assay endpoint is annotated to the kinase intended target family, where the subfamily is serine/threonine kinase. […]"}, "[4]": {"biological_target": "human Casein Kinase 1-delta (CK1D), CSNK1D (gene 1453) (UniProt P48730)", "sequence (P48730 whole entry, looked up)": "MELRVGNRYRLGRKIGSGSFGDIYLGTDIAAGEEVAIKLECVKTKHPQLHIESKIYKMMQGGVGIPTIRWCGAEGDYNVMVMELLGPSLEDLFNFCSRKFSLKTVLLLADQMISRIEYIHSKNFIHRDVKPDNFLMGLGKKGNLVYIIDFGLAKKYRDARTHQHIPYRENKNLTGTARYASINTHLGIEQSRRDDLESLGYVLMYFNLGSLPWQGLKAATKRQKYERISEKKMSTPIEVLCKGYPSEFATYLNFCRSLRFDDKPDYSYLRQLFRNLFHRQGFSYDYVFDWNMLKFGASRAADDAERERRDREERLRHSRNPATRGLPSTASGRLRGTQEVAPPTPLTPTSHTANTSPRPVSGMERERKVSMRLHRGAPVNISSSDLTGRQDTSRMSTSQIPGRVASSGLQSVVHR", "assay": "NVS_ENZ_hCK1D: NovaScreen (NVS) Enzymatic Assay for human Casein Kinase 1-delta (CK1D) (AID 2283148)", "outline": "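Recombinant human CK1-delta, cell-free; fluorescent substrate with electrophoretic mobility-shift separation of product, read 1 h after dosing. Single 25 uM duplicate screen, then concentration-response up to 50 uM; loss of signal vs DMSO.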"}, "[5]": {"biological_target": "human Caspase 5 (CASP5), CASP5 (gene 838) (UniProt P51878)", "sequence (P51878 whole entry, looked up)": "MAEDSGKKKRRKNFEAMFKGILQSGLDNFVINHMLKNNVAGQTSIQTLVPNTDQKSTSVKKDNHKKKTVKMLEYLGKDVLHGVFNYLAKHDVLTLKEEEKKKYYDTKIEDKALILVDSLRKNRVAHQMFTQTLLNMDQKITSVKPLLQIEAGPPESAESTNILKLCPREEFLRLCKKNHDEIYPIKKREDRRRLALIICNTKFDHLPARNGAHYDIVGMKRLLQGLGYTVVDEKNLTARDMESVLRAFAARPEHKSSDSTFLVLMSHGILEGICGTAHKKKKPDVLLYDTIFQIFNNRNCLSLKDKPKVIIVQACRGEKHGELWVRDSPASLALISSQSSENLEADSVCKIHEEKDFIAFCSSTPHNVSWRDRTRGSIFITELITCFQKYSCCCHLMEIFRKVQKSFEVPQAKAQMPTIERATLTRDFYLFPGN", "assay": "NVS_ENZ_hCASP5: NovaScreen (NVS) Enzymatic Assay for human Caspase 5 (CASP5) (AID 2283137)", "outline": "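Fluorescent substrate readout of CASP5 activity (loss-of-signal), measured 2 h post-dose. Protein expressed in E. coli. Primary screen duplicate at 25 uM; actives meeting threshold (e.g., 30% inhibition) rerun singleton, max 50 uM.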"}, "[6]": {"biological_target": "human AKT serine/threonine Kinase 1 (AKT1), AKT1 (gene 207) (UniProt P31749)", "sequence (P31749 whole entry, looked up)": "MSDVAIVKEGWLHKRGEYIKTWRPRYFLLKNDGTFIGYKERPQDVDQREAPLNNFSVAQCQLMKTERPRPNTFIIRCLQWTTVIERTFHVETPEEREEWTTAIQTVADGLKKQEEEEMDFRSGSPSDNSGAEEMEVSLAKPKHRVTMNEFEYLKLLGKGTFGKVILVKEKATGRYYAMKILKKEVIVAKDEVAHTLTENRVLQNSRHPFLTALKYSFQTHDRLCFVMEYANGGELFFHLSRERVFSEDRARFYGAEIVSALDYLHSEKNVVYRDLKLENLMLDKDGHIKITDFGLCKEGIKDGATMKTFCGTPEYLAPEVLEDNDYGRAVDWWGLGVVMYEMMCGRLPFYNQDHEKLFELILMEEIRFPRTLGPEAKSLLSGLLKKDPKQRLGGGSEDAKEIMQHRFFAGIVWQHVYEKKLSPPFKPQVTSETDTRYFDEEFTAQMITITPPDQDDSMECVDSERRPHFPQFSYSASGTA", "assay": "NVS_ENZ_hAKT1: NovaScreen (NVS) Enzymatic Assay for human AKT serine/threonine Kinase 1 (AKT1) (AID 2283138)", "outline": "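Fluorescence and mobility-shift readout of kinase activity, taken 1 h post-dosing in a cell-free format with recombinant protein. Primary screen at 25 uM in duplicate; hits (e.g. 30% inhibition) retested in concentration series topping at 50 uM.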"}, "[7]": {"biological_target": "human AKT serine/threonine Kinase 2 (AKT2), AKT2 (gene 208) (UniProt P31751)", "sequence (P31751 whole entry, looked up)": "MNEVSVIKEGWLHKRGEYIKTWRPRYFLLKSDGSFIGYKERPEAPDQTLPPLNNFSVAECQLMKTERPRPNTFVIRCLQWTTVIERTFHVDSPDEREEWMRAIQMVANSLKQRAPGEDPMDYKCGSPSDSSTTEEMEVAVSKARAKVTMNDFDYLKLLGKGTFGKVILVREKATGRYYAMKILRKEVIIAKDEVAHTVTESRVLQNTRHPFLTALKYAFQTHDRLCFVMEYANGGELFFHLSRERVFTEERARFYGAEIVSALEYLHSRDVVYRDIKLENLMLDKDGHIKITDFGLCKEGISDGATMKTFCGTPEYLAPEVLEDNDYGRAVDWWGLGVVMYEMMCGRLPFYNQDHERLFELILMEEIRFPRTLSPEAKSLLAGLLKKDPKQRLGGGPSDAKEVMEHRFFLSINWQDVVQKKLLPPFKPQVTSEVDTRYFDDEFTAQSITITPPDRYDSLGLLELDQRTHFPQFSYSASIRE", "assay": "NVS_ENZ_hAKT2: NovaScreen (NVS) Enzymatic Assay for human AKT serine/threonine Kinase 2 (AKT2) (AID 2283141)", "outline": "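Cell-free fluorescence/electrophoretic mobility shift readout of recombinant human AKT2 activity, 1 h after chemical dosing. Duplicate primary screen at 25 uM, then singleton concentration-response up to 50 uM; loss of signal versus DMSO baseline.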"}, "[8]": {"biological_target": "human Caspase 4 (CASP4), CASP4 (gene 837) (UniProt P49662)", "sequence (P49662 whole entry, looked up)": "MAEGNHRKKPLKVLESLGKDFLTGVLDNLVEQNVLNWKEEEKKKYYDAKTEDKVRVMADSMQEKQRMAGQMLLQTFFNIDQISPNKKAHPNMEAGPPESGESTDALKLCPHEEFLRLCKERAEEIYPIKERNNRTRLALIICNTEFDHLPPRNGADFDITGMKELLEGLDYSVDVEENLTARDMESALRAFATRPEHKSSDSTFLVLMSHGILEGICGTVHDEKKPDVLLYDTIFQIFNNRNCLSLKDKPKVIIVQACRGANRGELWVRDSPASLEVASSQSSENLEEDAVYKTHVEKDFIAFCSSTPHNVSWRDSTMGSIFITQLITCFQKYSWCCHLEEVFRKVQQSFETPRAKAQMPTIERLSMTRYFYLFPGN", "assay": "NVS_ENZ_hCASP4: NovaScreen (NVS) Enzymatic Assay for human Caspase 4 (CASP4) (AID 2283143)", "outline": "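Compounds were first tested in duplicate at 25 uM, and hits were titrated singly to a 50 uM maximum. Recombinant protease from E. coli was read by fluorescence 2 h post-dose, and activity loss was fitted against the DMSO baseline.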"}, "[9]": {"biological_target": "human Caspase 8 (CASP8), CASP8 (gene 841) (UniProt Q14790)", "sequence (Q14790 whole entry, looked up)": "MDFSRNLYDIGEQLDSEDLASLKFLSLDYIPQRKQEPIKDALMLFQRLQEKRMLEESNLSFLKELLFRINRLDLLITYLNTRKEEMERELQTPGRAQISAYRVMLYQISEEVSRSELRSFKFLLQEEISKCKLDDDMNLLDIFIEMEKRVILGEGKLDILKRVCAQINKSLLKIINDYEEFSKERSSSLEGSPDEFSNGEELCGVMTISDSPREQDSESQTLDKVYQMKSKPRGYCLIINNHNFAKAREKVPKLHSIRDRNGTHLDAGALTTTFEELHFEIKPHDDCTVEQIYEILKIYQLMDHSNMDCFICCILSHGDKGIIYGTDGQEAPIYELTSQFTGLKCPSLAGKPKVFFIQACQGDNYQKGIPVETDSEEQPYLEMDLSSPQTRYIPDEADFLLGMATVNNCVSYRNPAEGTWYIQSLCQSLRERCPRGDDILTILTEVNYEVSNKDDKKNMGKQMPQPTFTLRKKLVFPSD", "assay": "NVS_ENZ_hCASP8: NovaScreen (NVS) Enzymatic Assay for human Caspase 8 (CASP8) (AID 2283146)", "outline": "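The primary screen tested compounds in duplicate at a single 25 uM concentration, with actives followed up in concentration series. Activity of recombinant (E. coli) protease was measured by fluorescence 1 h post-dose, as signal loss against DMSO.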"}}, "note": "Inconclusive results are not listed. Activity calls are given as the source filed them. How the source made its calls: active means hit-call score of the fitted dose curve at least 0.9, where 1 is the maximum; inconclusive means response in the unintended direction; inactive means score below 0.9."}
{"smiles": "CN(C)CCCN1c2ccccc2Sc2ccc(Cl)cc21", "values": [{"measurement": "outcome", "setting": "[1]", "result": "inactive"}]}
{"smiles": "CC(=O)OC1CC(C)OC(C)O1", "note": "(stereo not drawn)", "values": [{"measurement": "outcome", "setting": "[2]", "result": "inactive"}]}
{"smiles": "O=C(Oc1ccccc1)c1cccc(C(=O)Oc2ccccc2)c1", "values": [{"measurement": "outcome", "setting": "[3]", "result": "inactive"}, {"measurement": "outcome", "setting": "[4]", "result": "inactive"}]}
{"smiles": "O=C1CCCCC1", "values": [{"measurement": "outcome", "setting": "[5]", "result": "inactive"}, {"measurement": "outcome", "setting": "[2]", "result": "inactive"}]}
{"smiles": "C=CCCCCCCCCCCCC", "values": [{"measurement": "outcome", "setting": "[4]", "result": "inactive"}]}
{"smiles": "CCCCCCCCCCCCCCOS(=O)(=O)O", "values": [{"measurement": "AC50", "setting": "[5]", "result": "2.27 µM (active)"}, {"measurement": "AC50", "setting": "[6]", "result": "14.2 µM (active)"}, {"measurement": "AC50", "setting": "[1]", "result": "1.77 µM (active)"}, {"measurement": "AC50", "setting": "[7]", "result": "13.3 µM (active)"}]}
{"smiles": "CC(N)=O", "values": [{"measurement": "outcome", "setting": "[4]", "result": "inactive"}]}
{"smiles": "O=C1c2c(O)cccc2Cc2cccc(O)c21", "values": [{"measurement": "AC50", "setting": "[5]", "result": "0.235 µM (active)"}, {"measurement": "outcome", "setting": "[6]", "result": "inactive"}, {"measurement": "AC50", "setting": "[2]", "result": "13.1 µM (active)"}, {"measurement": "AC50", "setting": "[1]", "result": "1.22 µM (active)"}, {"measurement": "AC50", "setting": "[7]", "result": "16 µM (active)"}, {"measurement": "AC50", "setting": "[8]", "result": "4.5 µM (active)"}, {"measurement": "AC50", "setting": "[9]", "result": "7.92 µM (active)"}]}
{"smiles": "CC(C)COC(=O)CCCCC(=O)OCC(C)C", "values": [{"measurement": "AC50", "setting": "[1]", "result": "36.1 µM (active)"}]}
{"smiles": "O=C(O)c1[nH]n(-c2ccc(S(=O)(=O)O)cc2)c(=O)c1N=Nc1ccc(S(=O)(=O)O)cc1", "values": [{"measurement": "outcome", "setting": "[8]", "result": "inactive"}, {"measurement": "AC50", "setting": "[9]", "result": "7.11 µM (active)"}]}
{"smiles": "CCCCCCC(CCCCCCCCCCC(=O)OCC(COC(C)=O)OC(C)=O)OC(C)=O", "note": "(stereo not drawn)", "values": [{"measurement": "AC50", "setting": "[5]", "result": "13.7 µM (active)"}]}
